Laboratory results reported in PubChem BioAssay (Tox21).
A number with no mark means an inactive call. Inconclusive results are not listed. Entries that show only a call come without a potency. Activity calls are given as the source filed them. Calls follow the shape of the dose curve; as a rule, active = well fitted curve in the direction sought with a large enough effect in the repeat runs; inconclusive = weak or mixed curves; inactive = no such curve, though single readings can be large; an effect the other way counts as inactive or inconclusive.

What was measured:
[1] = A CellTox Green Cytotoxicity Assay to monitor cytotoxicity in HEK293 cells - 40 hour (AID 1224871); also: nearly all actives have a fitted effect of over 45% in size
Method in brief: (§1)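 HEK293 cells premixed with CellTox Green dye were seeded at 600 cells/well and left 5 h at 37 C/5% CO2 before pin transfer of 23 nL compound in DMSO. Fluorescence from dye bound to dead-cell DNA was read during 40 h treatment.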

[2] = qHTS RealTime-Glo MT Cell Viability Assay in HEK293 cells - 16 hour (AID 1224872); also: top concentration of the series differs between compounds; nearly all actives have a fitted effect of over 50% in size
Method in brief: (§2)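 Reads taken at 0, 8, 16, 24, 32 and 40 h from the same wells. HEK293 cells (600/well) carried RealTime-Glo reagents from seeding, with compound added after a 5 h settle at 37 C.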

[3] = qHTS RealTime-Glo MT Cell Viability Assay in HepG2 cells - 8 hour (AID 1224873); also: nearly all actives have a fitted effect of over 55% in size
Method in brief: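 HepG2 cells mixed with RealTime-Glo MT reagents (NanoLuc plus cell-permeant prosubstrate) were seeded at 600 cells/well, incubated 5 h at 37 C/5% CO2, then pinned with compounds in DMSO; nonlytic luminescence tracked viability during 40 h treatment.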

[4] = qHTS RealTime-Glo MT Cell Viability Assay in HEK293 cells - 40 hour (AID 1224874); conditions: RealTime-Glo luminescence; max response: active compounds read low; also: nearly all actives have a fitted effect of over 50% in size
Method in brief: (§3)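 HEK293 cells mixed with RealTime-Glo reagents (NanoLuc plus cell-permeant prosubstrate) at 600 cells/well, preincubated 5 h at 37 C/5% CO2, then given 23 nL compound in DMSO. Nonlytic luminescence from viable cells was read at 0, 8, 16, 24, 32 and 40 h.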

[5] = A CellTox Green Cytotoxicity Assay to monitor cytotoxicity in HEK293 cells - 24 hour (AID 1224875); also: series mostly up to about 77 µM; nearly all actives have a fitted effect of over 45% in size
Method in brief: as §1

[6] = A CellTox Green Cytotoxicity Assay to monitor cytotoxicity in HepG2 cells - 16 hour (AID 1224876); also: nearly all actives have a fitted effect of over 45% in size
Method in brief: (§4)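 HepG2 cells were seeded together with the CellTox Green dye at 600 cells/well, left 5 h at 37 C/5% CO2, then given compounds in DMSO. Fluorescence from dye bound to dead-cell DNA was read repeatedly over 40 h of treatment at 37 C.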

[7] = qHTS RealTime-Glo MT Cell Viability Assay in HepG2 cells - 32 hour (AID 1224877); also: nearly all actives have a fitted effect of over 55% in size
Method in brief: (§5)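 HepG2 suspension premixed with RealTime-Glo reagents is plated at 600 cells per well and left 5 h at 37 C/5% CO2. Compounds in DMSO then go in, and bioluminescence reflecting viable cell number is recorded over 40 h.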

[8] = A CellTox Green Cytotoxicity Assay to monitor cytotoxicity in HepG2 cells - 24 hour (AID 1224878); also: nearly all actives have a fitted effect of over 45% in size
Method in brief: as §4

[9] = A CellTox Green Cytotoxicity Assay to monitor cytotoxicity in HepG2 cells - 40 hour (AID 1224879); also: nearly all actives have a fitted effect of over 40% in size; also: potency is read from the fitted curve at half-maximal effect
Method in brief: as §4

[10] = qHTS RealTime-Glo MT Cell Viability Assay in HEK293 cells - 0 hour (AID 1224880)
Method in brief: as §3

[11] = A CellTox Green Cytotoxicity Assay to monitor cytotoxicity in HEK293 cells - 32 hour (AID 1224881); also: nearly all actives have a fitted effect of over 40% in size
Method in brief: as §1

[12] = A CellTox Green Cytotoxicity Assay to monitor cytotoxicity in HepG2 cells - 0 hour (AID 1224882); also: nearly all actives have a fitted effect of over 35% in size
Method in brief: as §4

[13] = A CellTox Green Cytotoxicity Assay to monitor cytotoxicity in HepG2 cells - 32 hour (AID 1224883); also: nearly all actives have a fitted effect of over 50% in size
Method in brief: as §4

[14] = A CellTox Green Cytotoxicity Assay to monitor cytotoxicity in HEK293 cells - 8 hour (AID 1224884); also: nearly all actives have a fitted effect of over 35% in size
Method in brief: as §1

[15] = qHTS RealTime-Glo MT Cell Viability Assay in HepG2 cells - 16 hour (AID 1224885); also: nearly all actives have a fitted effect of over 50% in size
Method in brief: as §5

[16] = qHTS RealTime-Glo MT Cell Viability Assay in HEK293 cells - 24 hour (AID 1224886)
Method in brief: as §2

[17] = qHTS RealTime-Glo MT Cell Viability Assay in HEK293 cells - 8 hour (AID 1224887)
Method in brief: as §3

[18] = A CellTox Green Cytotoxicity Assay to monitor cytotoxicity in HEK293 cells - 16 hour (AID 1224888); also: nearly all actives have a fitted effect of over 35% in size
Method in brief: as §1

[19] = qHTS RealTime-Glo MT Cell Viability Assay in HepG2 cells - 0 hour (AID 1224889); also: nearly all actives have a fitted effect of over 50% in size
Method in brief: as §5

[20] = A CellTox Green Cytotoxicity Assay to monitor cytotoxicity in HepG2 cells - 8 hour (AID 1224890); also: nearly all actives have a fitted effect of over 45% in size
Method in brief: as §4

SMILES	Potency [1]	Potency [2]	outcome [3]	max response [4] [%]	Potency [5]	Potency [6]	Potency [7]	Potency [8]	Potency [9]	outcome [10]	Potency [11]	outcome [12]	Potency [13]	Potency [14]	Potency [15]	Potency [16]	Potency [17]	Potency [18]	outcome [19]	Potency [20]
CNC(=O)NC(O)C(Cl)(Cl)Cl (stereo not drawn)	inactive	inactive	inactive	9.22	inactive	inactive	inactive	inactive	inactive	inactive	inactive	inactive	inactive	inactive	inactive	inactive	inactive	inactive	inactive	
Cl/C=C/CCl	inactive	inactive	inactive	7.85	inactive	inactive	inactive	inactive	inactive	inactive	inactive	inactive	inactive	inactive	inactive	inactive	inactive	inactive	inactive	
CNC(=O)Oc1ccccc1C(C)C	inactive	inactive	inactive	3.33	inactive	inactive	inactive	inactive	inactive	inactive	inactive	inactive	inactive	inactive	inactive	inactive	inactive	inactive	inactive	inactive
CCN[C@@H](C)Cc1ccccc1	inactive	inactive	inactive	-5.07	inactive	inactive	inactive	inactive	154 nM (active)	inactive	inactive	inactive	inactive	inactive	inactive	inactive	inactive	inactive	inactive	inactive
CCC(=O)OC1(c2ccccc2)CCN(C)CC1	inactive	inactive	inactive	-7.76	inactive	inactive	inactive	inactive	inactive	inactive	inactive	inactive	inactive	inactive	inactive	inactive	inactive	inactive	inactive	
N[C@@H](Cc1ccc(Oc2cc(I)c(O)c(I)c2)c(I)c1)C(=O)O	inactive	inactive	inactive	5.88	inactive	inactive	inactive	inactive	inactive	inactive	inactive	inactive	inactive	inactive	inactive	inactive	inactive	inactive	inactive	inactive
CN(CCO)CCO	inactive	inactive	inactive	-0.53	inactive	inactive	inactive	inactive	inactive	inactive	inactive	inactive	inactive	inactive	inactive	inactive	inactive	inactive	inactive	
OCC(Cl)CCl (stereo not drawn)	inactive	inactive	inactive	-0.453	inactive	inactive	inactive	inactive	inactive	inactive	inactive	inactive	inactive	inactive	inactive	inactive	inactive	inactive	inactive	inactive
O=CCCl	inactive	inactive	inactive	6.03	inactive	inactive	inactive	inactive	inactive	inactive	inactive	inactive	inactive	inactive	inactive	inactive	inactive	inactive	inactive	inactive
CCN[C@@H](C)Cc1cccc(C(F)(F)F)c1	inactive	inactive	inactive	2.94	inactive	inactive	inactive	inactive	inactive	inactive	inactive	inactive	inactive	inactive	inactive	inactive	inactive	inactive	inactive	inactive
NCC1(CC(=O)O)CCCCC1	inactive	inactive	inactive	1.23	inactive	inactive	inactive	inactive	inactive	inactive	inactive	inactive	inactive	inactive	inactive	inactive	inactive	inactive	inactive	inactive
[O-][Br+2]([O-])O	inactive	inactive	inactive	3	inactive	inactive	inactive	inactive	inactive	inactive	inactive	inactive	inactive	inactive	inactive	inactive	inactive	inactive	inactive	inactive
O=C(Cl)C(Cl)(Cl)Cl	inactive	inactive	inactive	1.29	inactive	inactive	inactive	inactive	inactive	inactive	inactive	inactive	inactive	inactive	inactive	inactive	inactive	inactive	inactive	inactive
CCOC(=O)C(SP(=S)(OC)OC)c1ccccc1 (stereo not drawn)	inactive	inactive	inactive	-6.34	inactive	inactive	inactive	inactive	inactive	inactive	inactive	inactive	inactive	inactive	inactive	inactive	inactive	inactive		
CCOc1cc(OP(=S)(OC)OC)nc(CC)n1	inactive	inactive	inactive	6.75	inactive	inactive	inactive	inactive	inactive	inactive	inactive	inactive	inactive	inactive	inactive	inactive	inactive	inactive	inactive	inactive
COc1cc(CC(C)N)cc(OC)c1OC (stereo not drawn)	inactive	inactive	inactive	-3.07	inactive	inactive	inactive	inactive	inactive	inactive	inactive	inactive	inactive	inactive	inactive	inactive	inactive	inactive	inactive	
CCOP(=S)(OCC)Oc1ccc(Cl)cc1Cl	inactive	inactive	inactive	2.64	inactive	inactive	inactive	inactive	inactive	inactive	inactive	inactive	inactive	inactive	inactive	inactive	inactive	inactive	inactive	inactive
Cc1cc(OC(=O)N(C)C)nn1C(=O)N(C)C	inactive	inactive	inactive	2	inactive	inactive	inactive	inactive	inactive	inactive	inactive	inactive	inactive	inactive	inactive	inactive	inactive	inactive	inactive	
CCNc1nc(Cl)nc(NC(C)(C)C)n1	inactive	inactive	inactive	-11	inactive	inactive	inactive	inactive	inactive	inactive	inactive	inactive	inactive	inactive	inactive	inactive	inactive	inactive	inactive	inactive
O=C(O)CBr	inactive	inactive	inactive	-0.861	inactive	inactive	inactive	inactive	inactive	inactive	inactive	inactive	inactive	inactive	inactive	inactive	inactive	inactive	inactive	
CC(C)[C@]12CC(=O)[C@H](C)[C@H]1C2	inactive	inactive	inactive	-4.49	inactive	inactive	inactive	inactive	inactive	inactive	inactive	inactive	inactive	inactive	inactive	inactive	inactive	inactive	inactive	
O=C1CC(=O)NC(=O)N1	inactive	inactive	inactive	12.1	inactive	inactive	inactive	inactive	inactive	inactive	inactive	inactive	inactive	inactive	inactive	inactive	inactive	inactive	inactive	
CC(C)c1ccc(O)cc1	inactive	inactive	inactive	0.569	inactive	inactive	inactive	inactive	inactive	inactive	inactive	inactive	inactive	inactive	inactive	inactive	inactive	inactive	inactive	inactive
CCC1(c2ccccc2)CCC(=O)NC1=O (stereo not drawn)	inactive	inactive	inactive	-2.24	inactive	inactive	inactive	inactive	inactive	inactive	inactive	inactive	inactive	inactive	inactive	inactive	inactive	inactive	inactive	inactive
CC1=C2[C@H]3OC(=O)[C@@H](C)[C@@H]3CC[C@@]2(C)C=CC1=O	inactive	inactive	inactive	10.1	inactive	inactive	inactive	inactive	inactive	inactive	inactive	inactive	inactive	inactive	inactive	inactive	inactive	inactive	inactive	
NC(=O)CS(=O)C(c1ccccc1)c1ccccc1 (stereo not drawn)	inactive	inactive	inactive	-4.1	inactive	inactive	inactive	inactive	inactive	inactive	inactive	inactive	inactive	inactive	inactive	inactive	inactive	inactive	inactive	inactive
CC(C)(C)NC[C@H](O)c1ccc(O)cc1Cl	inactive	inactive	inactive	4.05	inactive	inactive	inactive	inactive	inactive	inactive	inactive	inactive	inactive	inactive	inactive	inactive	inactive	inactive	inactive	inactive
CC(C)(C1CCC(O)CC1)C1CCC(O)CC1 (stereo not drawn)	inactive	inactive	inactive	-18.7	inactive	inactive	inactive	inactive	inactive	inactive	inactive	inactive	inactive	inactive	inactive	inactive	inactive	inactive	inactive	inactive
CC1N=C(N)OC1c1ccccc1 (stereo not drawn)	inactive	inactive	inactive	-2.35	inactive	inactive	inactive	inactive	inactive	inactive	inactive	inactive	inactive	inactive	inactive	inactive	inactive	inactive	inactive	inactive
